Measured values: PubChem BioAssay (EPA / NIEHS)
Inconclusive results are not listed. Active and inactive are the calls of the source. How the source made its calls, unless noted: active means hit-call score of the fitted dose curve at least 0.9, where 1 is the maximum; inactive means score below 0.9.

Key:
[1] = CCTE_Shafer_MEA_dev_firing_rate_mean: CCTE's Neural Network Formation Assay for Mean Firing Rate, Shafer Lab (AID 2284031);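 on AC50: curve fitted for loss of firing so AC50 reflects decreased mean firing rate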
Summary of the method: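 Read-out: spike count/recording length, averaged over active electrodes, then AUC across days 5, 7, 9, 12. Rat cortical cultures on MEA; continuous 12-day exposure, media and treatment renewed DIV 5, 9; DMSO baseline.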

[2] = CCTE_Shafer_MEA_dev_per_burst_spike_percent: CCTE's Neural Network Formation Assay for Percent of Spikes in a Burst, Shafer Lab (AID 2284032);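 on AC50: fitted as a decrease in burst spike percentage below DMSO baseline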
Summary of the method: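 Value is trapezoidal AUC over recordings on days 5, 7, 9 and 12 of the well-mean fraction of spikes falling in single-electrode bursts; rat cortical cultures exposed continuously from plating, treatment renewed DIV 5 and 9, fitted downward against DMSO.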

[3] = CCTE_Shafer_MEA_dev_active_electrodes_number: CCTE's Neural Network Formation Assay for Number of Active Electrodes, Shafer Lab (AID 2284040; active means hit-call score of the fitted dose curve at least 0.9, where 1 is the maximum;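 on AC50: potency for loss of active electrodes versus DMSO so lower counts are hits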)
Summary of the method: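 Developing rat cortical networks on MEAs, exposed DIV 0–12. Value is the AUC of active-electrode counts (≥5 spikes/min) from days 5, 7, 9, 12, relative to DMSO.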

[4] = CCTE_Shafer_MEA_acute_burst_duration_mean: CCTE's Neural Acute Assay for Mean Burst Duration, Shafer Lab (AID 2284014);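 further: hits are decreases in mean burst duration relative to DMSO controls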
Summary of the method: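 Mean burst duration was compared between a 40 min baseline and a 40 min recording in the presence of compound (0.03-40 uM, 37 C), giving percent change per well. Cultures were rat cortical neurons at DIV 13 or 15; wells needed ≥10 active electrodes.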

[5] = CCTE_Shafer_MEA_acute_per_burst_spike_number_mean: CCTE's Neural Acute Assay for Average Number of Spikes Per Burst, Shafer Lab (AID 2284015);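 further: hits are decreases in mean spikes per burst versus baseline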
Summary of the method: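 Read-out: percent change in mean spikes per burst, each well's post-exposure 40-min recording versus its own 40-min baseline. Rat cortical cultures, DIV 13 or 15, compounds 0.03-40 uM; DMSO is negative control, loss-of-signal fitting.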

[6] = CCTE_Shafer_MEA_acute_interburst_interval_mean: CCTE's Neural Acute Assay for Mean Interburst Interval, Shafer Lab (AID 2284016);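 further: percent change of mean interburst interval versus each well's own pre-dose baseline; curves fitted for decrease in interburst interval relative to DMSO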
Summary of the method: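 Rat cortical cultures, DIV 13/15; 20 min equilibration, 40 min baseline, compound 0.03-40 uM, 40 min re-recording, 37 C. Spikes detected at 8x rms noise (300-5000 Hz band-pass). Endpoint: % change in interburst interval, fitted in loss direction vs DMSO.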

[7] = CCTE_Shafer_MEA_acute_burst_percentage_mean: CCTE's Neural Acute Assay for Percentage of Spikes in a Burst, Shafer Lab (AID 2284017);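 on AC50: curve fitted for loss of signal so potency reflects decreased burst percentage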
Summary of the method: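 Rat cortical cultures, DIV 13/15, 37 C. Spikes detected at 8x rms noise (300-5000 Hz band-pass). Burst spikes/total spikes averaged across electrodes per well; % change post- vs pre-treatment (40 min each), loss-of-signal fit vs DMSO.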

[8] = CCTE_Shafer_MEA_acute_burst_percentage_std: CCTE's Neural Acute Assay for Standard Deviation of Burst Percentage, Shafer Lab (AID 2284018);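 further: fitted in the negative direction so actives lower burst percentage SD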
Summary of the method: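 Value is percent change from baseline in the across-electrode SD of spikes-in-bursts percentage, wells with >/= 10 active electrodes. Acute 40-min exposure to 0.03-40 uM on DIV 13 or 15 rat cortical cultures, recorded at 37 C after 40-min baseline.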

[9] = CCTE_Shafer_MEA_acute_per_network_burst_spike_number_mean: CCTE's Neural Acute Assay for Average Number of Spikes in a Network Burst, Shafer Lab (AID 2284019);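 on AC50: curve fitted for loss of signal so actives reduce spikes per network burst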
Summary of the method: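 Percent change from baseline in mean spikes per network burst, spikes detected at 8x rms noise. Each compound at 0.03-40 uM in at least three wells of rat cortical cultures, recorded 40 min before and 40 min during exposure.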

[10] = CCTE_Shafer_MEA_acute_per_network_burst_spike_number_std: CCTE's Neural Acute Assay for Standard Deviation of Number of Spikes in a Network Burst, Shafer Lab (AID 2284020);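 further: fitted for decrease in spike-number SD versus DMSO so actives lower it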
Summary of the method: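 Endpoint: percent change from 40 min baseline in standard deviation of spikes per network burst, after 40 min compound exposure (0.03-40 uM, 37 C). Cortical rat neurons on MEA at DIV 13 or 15; spikes detected at 8x rms noise, 300-5000 Hz band-pass.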

[11] = CCTE_Shafer_MEA_acute_per_network_burst_electrodes_number_mean: CCTE's Neural Acute Assay for Mean Number of Electrodes in a Network Burst, Shafer Lab (AID 2284021);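 further: curves fitted for decreases only so hits reduce electrodes per burst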
Summary of the method: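 Rat primary cortical neurons on 16-electrode MEA wells were recorded 40 min at baseline on DIV 13 or 15, then 40 min after compound (0.03-40 uM), at 37 C. Value is percent change per well, fitted in loss direction versus DMSO.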

[12] = CCTE_Shafer_MEA_acute_network_burst_percentage: CCTE's Neural Acute Assay for Percentage of Network Bursts, Shafer Lab (AID 2284022);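 further: curves fitted for loss so actives lower network burst percentage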
Summary of the method: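 Primary rat cortical neurons on 16-electrode MEA wells, treated on DIV 13 or 15 with compound (0.03-40 uM); 40-min baseline and 40-min post-exposure recordings at 37 C. Value is percent change in spikes within network bursts versus baseline, DMSO negative control.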

[13] = CCTE_Shafer_MEA_acute_cross_correlation_area: CCTE's Neural Acute Assay for Area of Cross Correlation, Shafer Lab (AID 2284024);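 further: area under pooled inter-electrode spike cross-correlation near zero lag as percent change from own baseline; curves fitted for loss of cross-correlation area so actives lower synchrony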
Summary of the method: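 Primary rat cortical neurons on 48-well MEA plates (16 electrodes/well) were recorded 40 min at baseline on DIV 13 or 15, then 40 min with compound (0.03-40 uM) at 37 C; cross-correlation area expressed as percent change from baseline.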

[14] = CCTE_Shafer_MEA_acute_cross_correlation_HWHM: CCTE's Neural Acute Assay for Cross Correlation at Half Width at Half Maximum, Shafer Lab (AID 2284026);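 further: percent change per well from pre-dose baseline in spike cross-correlogram half width; hits are a decrease in cross-correlogram half width relative to DMSO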
Summary of the method: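 Primary rat cortical neurons on 16-electrode MEA wells; 40-min baseline on DIV 13 or 15, then 40-min recording with compound (0.03-40 uM) at 37 C. HWHM of spike cross-correlogram expressed as percent change from baseline per well, DMSO reference.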

[15] = CCTE_Shafer_MEA_acute_synchrony_index: CCTE's Neural Acute Assay for Synchrony, Shafer Lab (AID 2284027);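 further: network synchrony index of spontaneous spiking in primary rat cortical neurons on MEAs; fitted for loss of signal so actives lower synchrony relative to DMSO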
Summary of the method: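 Rat cortical cultures, DIV 13/15; spikes detected at 8x rms noise, 300-5000 Hz band-pass. Compound 0.03-40 uM, ≥3 wells; 40-min pre- and post-exposure recordings, 37 C. Readout: % change in synchrony index; loss-of-signal fit vs DMSO.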

[16] = CCTE_Deisenroth_AIME_384WELL_CTox_Active: Cytotoxicity Assessment (CTOX) in CCTE's 384-well Estrogen Receptor Transactivation Assay with AIME metabolic competence (metabolism positive), Deisenroth Lab (AID 2284037; active means hit-call score of the fitted dose curve at least 0.9, where 1 is the maximum;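 further: chemicals first conditioned 2 h by alginate-bound induced rat liver S9 before cells; activity means signal loss indicating cell death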)
Summary of the method: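 Cytotoxicity in VM7Luc4E2 breast cells, 24 hour, measured as protease-substrate fluorescence loss, after 2-hour metabolic conditioning with induced rat hepatic S9 in alginate microspheres. Concentrations 0.002 - 200 uM, 10 points, bidirectional fitting.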

[17] = CCTE_Deisenroth_AIME_384WELL_CTox_Inactive: Cytotoxicity Assessment (CTOX) in CCTE's 384-well Estrogen Receptor Transactivation Assay without AIME metabolic competence (metabolism negative), Deisenroth Lab (AID 2284039; active means hit-call score of the fitted dose curve at least 0.9, where 1 is the maximum;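 further: cell viability via live-cell protease substrate cleaved to fluorescent probe; cells exposed 24 h to medium preincubated 2 h with alginate-water beads without S9; loss of fluorescence signal means loss of viability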)
Summary of the method: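 Metabolism-negative arm: chemicals (10-point, 0.002 - 200 uM) preincubated 2 h with alginate-water lids, medium moved onto VM7Luc4E2 cells for 24 h. Fluorescent live-cell protease readout; bidirectional curve fit.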

[18] = CCTE_Harrill_HTTr_CellCount_MCF7: CCTE's Cell Proliferation Assessment for the High-Throughput Transcriptomics (HTTr) Platform, Harrill Lab (AID 2284012; active means hit-call score of the fitted dose curve at least 0.9, where 1 is the maximum;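 further: count of Hoechst-stained nuclei per well by high-content imaging in MCF-7 cells; cells exposed to compound for six hours; intended direction is loss of nuclei count meaning fewer cells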)
Summary of the method: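 Readout: Hoechst nuclear count by high-content imaging. MCF-7, 8-point dilution series, 6 h exposure. Bidirectional fit vs DMSO baseline.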

[19] = biological target: Estrogen receptor (Homo sapiens) (UniProt P03372); test: CCTE_Deisenroth_AIME_384WELL_LUC_Active: CCTE's 384-well Estrogen Receptor Transactivation Assay with AIME metabolic competence (ERTA luciferase; metabolism positive), Deisenroth Lab (AID 2284030; active means hit-call score of the fitted dose curve at least 0.9, where 1 is the maximum)
Estrogen receptor (Homo sapiens), sequence (P03372 whole entry, looked up): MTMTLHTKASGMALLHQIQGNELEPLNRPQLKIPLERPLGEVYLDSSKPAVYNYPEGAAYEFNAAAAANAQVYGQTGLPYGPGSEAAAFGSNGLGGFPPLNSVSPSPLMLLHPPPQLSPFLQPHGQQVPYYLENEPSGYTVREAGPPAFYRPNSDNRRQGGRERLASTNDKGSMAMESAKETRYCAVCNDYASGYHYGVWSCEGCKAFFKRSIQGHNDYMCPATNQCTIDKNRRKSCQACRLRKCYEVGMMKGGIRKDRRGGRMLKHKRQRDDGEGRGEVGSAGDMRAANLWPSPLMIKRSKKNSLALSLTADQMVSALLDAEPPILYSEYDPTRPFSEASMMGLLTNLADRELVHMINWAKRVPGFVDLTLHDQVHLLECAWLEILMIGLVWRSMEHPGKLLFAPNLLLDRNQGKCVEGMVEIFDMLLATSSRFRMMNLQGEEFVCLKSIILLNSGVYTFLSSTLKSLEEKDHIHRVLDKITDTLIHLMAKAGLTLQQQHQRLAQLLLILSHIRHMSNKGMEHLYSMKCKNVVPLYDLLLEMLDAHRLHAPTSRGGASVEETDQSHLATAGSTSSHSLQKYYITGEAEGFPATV
Summary of the method: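 Test chemicals (10-point series, 0.002 - 200 uM) were preincubated 2 hours with alginate-immobilized phenobarbital/beta-naphthoflavone-induced male Sprague Dawley rat liver S9; conditioned medium then went onto VM7Luc4E2 breast cells for 24 hour. Luciferase gain-of-signal fitted relative to 17beta-estradiol.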

[20] = biological target: Estrogen receptor (Homo sapiens) (UniProt P03372); test: CCTE_Deisenroth_AIME_384WELL_LUC_Inactive: CCTE's 384-well Estrogen Receptor Transactivation Assay without AIME metabolic competence (ERTA luciferase; metabolism negative), Deisenroth Lab (AID 2284038; active means hit-call score of the fitted dose curve at least 0.9, where 1 is the maximum;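 further: VM7Luc4E2 breast cells given medium preincubated 2 h with S9-free microspheres; hits raise estrogen receptor luciferase signal so potencies reflect agonists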)
Summary of the method: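 Metabolism-negative mode: AIME lids stamped in alginate-water, no hepatic S9. 2 h chemical incubation → medium onto VM7Luc4E2 ERTA, 24 h. Readout luciferase luminescence; gain-of-signal fit vs 17beta-estradiol. Conc. 0.002 - 200 uM.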

Measured: AC50

c1ccc2c(c1)c1cccc3ccc4cccc2c4c31
active: [3] 3.19 µM
inactive: [1] | [2]

CN(C)C(=N)N=C(N)N
inactive: [1] | [2] | [3]

Nc1cc([N+](=O)[O-])ccc1O
active: [5] 25.1 µM | [7] 23.7 µM | [9] 0.0403 µM | [10] 0.226 µM | [12] 15 µM | [14] 24.4 µM | [15] 22.6 µM
inactive: [4] | [6] | [8] | [11] | [13]

N#Cc1ccc(CC(=NNC(=O)Nc2ccc(OC(F)(F)F)cc2)c2cccc(C(F)(F)F)c2)cc1
active: [1] 0.363 µM | [2] 0.301 µM | [3] 0.692 µM

CCCC1CCC(=O)O1 (stereo unspecified)
inactive: [16] | [17]

CCC(=O)/C=C/C1C(C)=CCCC1(C)C (stereo unspecified)
inactive: [17]

O=C(O)c1ccc(C(=O)O)cc1
inactive: [18] | [17]

Cc1ccc(O)c(C(C)(C)C)c1
inactive: [18] | [16]

C=C[Si](OCC)(OCC)OCC
inactive: [4] | [5] | [6] | [7] | [8] | [9] | [10] | [11] | [12] | [13] | [14] | [15]

CC(C)=CCCC(C)CC=O (stereo unspecified)
inactive: [16] | [17]

NCCCCCCN
inactive: [18] | [16] | [17]

O=C(O)c1ccc([N+](=O)[O-])cc1
inactive: [16] | [17]

CC1(C)[C@@H]2CC[C@@]1(C)[C@H](O)C2
inactive: [16] | [17]

CN(C)CCCN
inactive: [19] | [16] | [20] | [17]

O=C(Cl)c1cccc(C(=O)Cl)c1
inactive: [16]

CCCCCCCCCCCCCOS(=O)(=O)O
active: [16] 156 µM | [17] 96.3 µM
